Data taken from ChEMBL document CHEMBL1961873, “Compounds: GSK PKIS; Assays: Nanosyn kinase panel” (2012).

How the values were obtained:
[1] = target: Leukocyte tyrosine kinase receptor (Homo sapiens) (UniProt P29376); settings: at 1 µM;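 further: each value is the mean inhibition of LTK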
[2] = target: Tyrosine-protein kinase Lyn (Homo sapiens) (UniProt P07948); settings: at 0.1 µM
[3] = target: Tyrosine-protein kinase Lyn (Homo sapiens) (UniProt P07948); settings: at 1 µM
[4] = target: Tyrosine-protein kinase Lyn (Homo sapiens) (UniProt P07948); settings: at 0.1 µM; remark: listed apart in the source
[5] = target: Tyrosine-protein kinase Lyn (Homo sapiens) (UniProt P07948); settings: at 1 µM; remark: listed apart in the source
[6] = target: T1, Tyrosine-protein kinase Mer (Homo sapiens) (UniProt Q12866); settings: at 0.1 µM
T1 sequence (whole entry): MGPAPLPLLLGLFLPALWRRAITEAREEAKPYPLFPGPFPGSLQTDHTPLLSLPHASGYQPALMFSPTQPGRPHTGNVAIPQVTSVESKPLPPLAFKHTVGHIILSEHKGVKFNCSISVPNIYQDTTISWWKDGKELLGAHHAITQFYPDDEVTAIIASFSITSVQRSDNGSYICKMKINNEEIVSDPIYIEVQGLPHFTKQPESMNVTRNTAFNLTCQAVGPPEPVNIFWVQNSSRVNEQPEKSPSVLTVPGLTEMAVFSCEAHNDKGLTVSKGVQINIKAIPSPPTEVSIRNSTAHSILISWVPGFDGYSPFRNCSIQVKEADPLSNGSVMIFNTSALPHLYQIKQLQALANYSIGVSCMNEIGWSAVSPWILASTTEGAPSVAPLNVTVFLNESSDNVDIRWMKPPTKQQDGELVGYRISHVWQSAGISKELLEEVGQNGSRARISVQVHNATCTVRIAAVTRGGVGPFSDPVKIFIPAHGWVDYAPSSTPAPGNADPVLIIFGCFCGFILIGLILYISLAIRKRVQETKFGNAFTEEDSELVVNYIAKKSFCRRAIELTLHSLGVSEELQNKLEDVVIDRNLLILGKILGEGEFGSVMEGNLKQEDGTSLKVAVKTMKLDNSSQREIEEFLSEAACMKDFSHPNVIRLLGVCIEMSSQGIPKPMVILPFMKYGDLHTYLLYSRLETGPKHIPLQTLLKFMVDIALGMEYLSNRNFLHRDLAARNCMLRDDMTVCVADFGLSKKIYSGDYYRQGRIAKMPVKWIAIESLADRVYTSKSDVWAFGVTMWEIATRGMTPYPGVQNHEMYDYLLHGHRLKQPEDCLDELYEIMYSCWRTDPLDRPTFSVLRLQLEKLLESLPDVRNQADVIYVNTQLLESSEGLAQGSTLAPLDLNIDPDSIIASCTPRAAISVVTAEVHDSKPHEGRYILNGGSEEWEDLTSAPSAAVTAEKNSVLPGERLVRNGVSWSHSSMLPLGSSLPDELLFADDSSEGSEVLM

[7] = target: T1, Tyrosine-protein kinase Mer (Homo sapiens); settings: at 1 µM
[8] = target: Hepatocyte growth factor receptor (Homo sapiens) (UniProt P08581); settings: at 0.1 µM
[9] = target: Hepatocyte growth factor receptor (Homo sapiens) (UniProt P08581); settings: at 1 µM
[10] = target: T2, Muscle, skeletal receptor tyrosine-protein kinase (Homo sapiens) (UniProt O15146); settings: at 0.1 µM
T2 sequence (whole entry): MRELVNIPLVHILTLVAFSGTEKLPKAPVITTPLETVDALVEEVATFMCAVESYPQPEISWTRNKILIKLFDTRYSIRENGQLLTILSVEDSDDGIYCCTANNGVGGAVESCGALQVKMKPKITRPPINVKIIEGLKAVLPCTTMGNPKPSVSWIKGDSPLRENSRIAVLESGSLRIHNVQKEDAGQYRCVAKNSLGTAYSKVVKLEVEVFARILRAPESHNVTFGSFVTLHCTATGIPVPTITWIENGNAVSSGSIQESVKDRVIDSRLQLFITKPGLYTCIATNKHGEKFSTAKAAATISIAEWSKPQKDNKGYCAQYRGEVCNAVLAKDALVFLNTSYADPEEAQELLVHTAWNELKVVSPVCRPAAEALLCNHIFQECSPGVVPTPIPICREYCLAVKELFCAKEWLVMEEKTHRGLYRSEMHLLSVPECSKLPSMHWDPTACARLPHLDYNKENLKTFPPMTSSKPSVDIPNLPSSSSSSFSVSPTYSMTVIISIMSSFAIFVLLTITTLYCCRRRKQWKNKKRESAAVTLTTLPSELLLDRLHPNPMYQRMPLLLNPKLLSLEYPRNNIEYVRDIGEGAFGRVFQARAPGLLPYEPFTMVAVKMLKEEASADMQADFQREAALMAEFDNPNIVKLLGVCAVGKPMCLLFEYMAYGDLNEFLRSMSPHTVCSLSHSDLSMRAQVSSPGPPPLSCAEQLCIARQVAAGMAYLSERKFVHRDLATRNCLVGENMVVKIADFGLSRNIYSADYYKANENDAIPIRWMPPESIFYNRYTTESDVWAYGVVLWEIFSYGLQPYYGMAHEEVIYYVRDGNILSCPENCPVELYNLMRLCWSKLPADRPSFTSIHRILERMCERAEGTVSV

[11] = target: T2, Muscle, skeletal receptor tyrosine-protein kinase (Homo sapiens); settings: at 1 µM
[12] = target: Platelet-derived growth factor receptor alpha (Homo sapiens) (UniProt P16234); settings: at 0.1 µM
[13] = target: Platelet-derived growth factor receptor alpha (Homo sapiens) (UniProt P16234); settings: at 1 µM
[14] = test system: Platelet-derived growth factor receptor alpha (Homo sapiens), P16234 [D842V]; settings: at 0.1 µM
[15] = test system: Platelet-derived growth factor receptor alpha (Homo sapiens), P16234 [D842V]; settings: at 1 µM
[16] = test system: Platelet-derived growth factor receptor alpha (Homo sapiens), P16234 [T674I]; settings: at 0.1 µM
[17] = test system: Platelet-derived growth factor receptor alpha (Homo sapiens), P16234 [T674I]; settings: at 1 µM
[18] = test system: Platelet-derived growth factor receptor alpha (Homo sapiens), P16234 [V561D]; settings: at 0.1 µM
[19] = test system: Platelet-derived growth factor receptor alpha (Homo sapiens), P16234 [V561D]; settings: at 1 µM
[20] = target: Platelet-derived growth factor receptor beta (Homo sapiens) (UniProt P09619); settings: at 0.1 µM;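 further: reported value is the mean percent inhibition of the kinase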

Platelet-derived growth factor receptor alpha (Homo sapiens), P16234 [V561D], sequence (P16234 whole entry V561D): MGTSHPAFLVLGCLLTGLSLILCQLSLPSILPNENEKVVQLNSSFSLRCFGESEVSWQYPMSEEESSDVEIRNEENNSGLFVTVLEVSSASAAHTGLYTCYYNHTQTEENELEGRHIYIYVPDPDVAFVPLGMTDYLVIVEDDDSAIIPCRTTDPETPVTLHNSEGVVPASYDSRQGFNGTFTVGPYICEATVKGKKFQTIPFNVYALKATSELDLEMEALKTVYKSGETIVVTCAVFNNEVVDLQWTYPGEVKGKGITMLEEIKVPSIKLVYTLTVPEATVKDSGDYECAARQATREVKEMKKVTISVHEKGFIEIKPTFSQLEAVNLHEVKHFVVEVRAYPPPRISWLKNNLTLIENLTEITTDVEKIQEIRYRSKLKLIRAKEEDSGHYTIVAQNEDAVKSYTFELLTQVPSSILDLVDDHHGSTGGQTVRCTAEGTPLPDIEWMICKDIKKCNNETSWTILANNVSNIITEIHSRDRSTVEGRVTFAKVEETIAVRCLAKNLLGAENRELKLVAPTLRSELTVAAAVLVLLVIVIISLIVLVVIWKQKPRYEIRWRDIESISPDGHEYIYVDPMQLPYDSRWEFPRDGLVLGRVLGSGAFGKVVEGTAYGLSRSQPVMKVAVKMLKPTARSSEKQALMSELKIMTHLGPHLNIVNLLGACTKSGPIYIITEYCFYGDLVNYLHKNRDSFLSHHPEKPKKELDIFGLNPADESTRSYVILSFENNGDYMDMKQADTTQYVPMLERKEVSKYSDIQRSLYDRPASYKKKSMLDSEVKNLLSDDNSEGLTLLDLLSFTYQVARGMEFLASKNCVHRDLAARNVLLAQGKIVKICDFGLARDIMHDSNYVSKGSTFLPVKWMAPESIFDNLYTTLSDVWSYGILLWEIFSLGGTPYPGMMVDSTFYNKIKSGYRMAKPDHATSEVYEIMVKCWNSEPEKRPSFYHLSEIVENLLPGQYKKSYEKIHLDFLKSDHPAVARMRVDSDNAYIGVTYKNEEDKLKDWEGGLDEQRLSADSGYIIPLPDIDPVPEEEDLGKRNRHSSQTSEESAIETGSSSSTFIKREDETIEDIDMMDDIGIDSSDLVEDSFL
Hepatocyte growth factor receptor (Homo sapiens), sequence (P08581 whole entry): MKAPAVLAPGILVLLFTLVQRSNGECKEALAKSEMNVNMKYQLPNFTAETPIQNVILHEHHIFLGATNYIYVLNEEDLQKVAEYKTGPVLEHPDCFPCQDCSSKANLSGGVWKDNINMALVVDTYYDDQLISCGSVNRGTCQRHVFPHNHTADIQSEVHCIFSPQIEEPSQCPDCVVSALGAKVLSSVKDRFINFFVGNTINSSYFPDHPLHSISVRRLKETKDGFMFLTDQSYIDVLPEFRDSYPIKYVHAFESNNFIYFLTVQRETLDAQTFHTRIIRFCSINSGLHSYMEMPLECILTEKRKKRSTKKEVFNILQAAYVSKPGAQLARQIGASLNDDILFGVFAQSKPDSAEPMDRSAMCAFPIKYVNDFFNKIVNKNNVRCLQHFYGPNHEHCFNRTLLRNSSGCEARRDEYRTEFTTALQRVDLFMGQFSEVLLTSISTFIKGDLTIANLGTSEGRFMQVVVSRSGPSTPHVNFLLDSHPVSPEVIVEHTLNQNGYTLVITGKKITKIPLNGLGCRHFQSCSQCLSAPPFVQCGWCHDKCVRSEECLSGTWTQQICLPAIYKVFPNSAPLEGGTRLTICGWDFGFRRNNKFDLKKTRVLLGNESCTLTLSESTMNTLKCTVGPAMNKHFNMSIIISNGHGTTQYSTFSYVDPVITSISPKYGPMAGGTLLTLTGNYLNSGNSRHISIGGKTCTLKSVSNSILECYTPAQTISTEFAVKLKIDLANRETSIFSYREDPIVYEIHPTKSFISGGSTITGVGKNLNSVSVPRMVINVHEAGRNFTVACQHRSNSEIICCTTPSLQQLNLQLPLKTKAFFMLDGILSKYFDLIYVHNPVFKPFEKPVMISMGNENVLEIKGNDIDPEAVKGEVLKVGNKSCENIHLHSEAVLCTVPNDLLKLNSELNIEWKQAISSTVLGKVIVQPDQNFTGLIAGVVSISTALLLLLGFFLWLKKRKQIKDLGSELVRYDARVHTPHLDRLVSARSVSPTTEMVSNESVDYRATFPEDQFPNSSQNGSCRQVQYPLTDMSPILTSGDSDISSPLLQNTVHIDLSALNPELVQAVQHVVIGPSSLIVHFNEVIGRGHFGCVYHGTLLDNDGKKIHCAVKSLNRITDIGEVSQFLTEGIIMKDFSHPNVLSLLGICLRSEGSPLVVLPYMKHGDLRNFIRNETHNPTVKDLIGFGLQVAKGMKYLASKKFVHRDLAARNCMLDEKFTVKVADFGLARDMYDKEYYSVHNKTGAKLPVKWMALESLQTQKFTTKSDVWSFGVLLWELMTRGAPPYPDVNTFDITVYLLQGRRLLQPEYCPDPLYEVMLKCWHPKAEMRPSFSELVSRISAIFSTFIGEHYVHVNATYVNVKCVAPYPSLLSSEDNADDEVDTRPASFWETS
Tyrosine-protein kinase Lyn (Homo sapiens), sequence (P07948 2-512 limits assumed): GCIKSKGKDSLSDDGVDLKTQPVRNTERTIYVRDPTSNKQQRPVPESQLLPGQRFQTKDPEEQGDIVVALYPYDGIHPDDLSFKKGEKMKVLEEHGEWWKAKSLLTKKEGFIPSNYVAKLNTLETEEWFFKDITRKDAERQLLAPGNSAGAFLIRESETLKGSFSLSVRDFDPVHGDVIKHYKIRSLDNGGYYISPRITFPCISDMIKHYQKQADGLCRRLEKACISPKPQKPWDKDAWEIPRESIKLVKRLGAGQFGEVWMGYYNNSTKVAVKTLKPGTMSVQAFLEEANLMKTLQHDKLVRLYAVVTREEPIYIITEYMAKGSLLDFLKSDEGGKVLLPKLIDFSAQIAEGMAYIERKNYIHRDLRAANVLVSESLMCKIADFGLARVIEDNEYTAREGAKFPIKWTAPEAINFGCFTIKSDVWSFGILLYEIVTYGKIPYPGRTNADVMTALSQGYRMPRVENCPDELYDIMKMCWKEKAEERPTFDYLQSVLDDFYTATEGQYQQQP
Platelet-derived growth factor receptor alpha (Homo sapiens), P16234 [D842V], sequence (P16234 whole entry D842V): as the sequence (P16234 whole entry V561D) above, with D561V, D842V counted along it
Leukocyte tyrosine kinase receptor (Homo sapiens), sequence (P29376 whole entry): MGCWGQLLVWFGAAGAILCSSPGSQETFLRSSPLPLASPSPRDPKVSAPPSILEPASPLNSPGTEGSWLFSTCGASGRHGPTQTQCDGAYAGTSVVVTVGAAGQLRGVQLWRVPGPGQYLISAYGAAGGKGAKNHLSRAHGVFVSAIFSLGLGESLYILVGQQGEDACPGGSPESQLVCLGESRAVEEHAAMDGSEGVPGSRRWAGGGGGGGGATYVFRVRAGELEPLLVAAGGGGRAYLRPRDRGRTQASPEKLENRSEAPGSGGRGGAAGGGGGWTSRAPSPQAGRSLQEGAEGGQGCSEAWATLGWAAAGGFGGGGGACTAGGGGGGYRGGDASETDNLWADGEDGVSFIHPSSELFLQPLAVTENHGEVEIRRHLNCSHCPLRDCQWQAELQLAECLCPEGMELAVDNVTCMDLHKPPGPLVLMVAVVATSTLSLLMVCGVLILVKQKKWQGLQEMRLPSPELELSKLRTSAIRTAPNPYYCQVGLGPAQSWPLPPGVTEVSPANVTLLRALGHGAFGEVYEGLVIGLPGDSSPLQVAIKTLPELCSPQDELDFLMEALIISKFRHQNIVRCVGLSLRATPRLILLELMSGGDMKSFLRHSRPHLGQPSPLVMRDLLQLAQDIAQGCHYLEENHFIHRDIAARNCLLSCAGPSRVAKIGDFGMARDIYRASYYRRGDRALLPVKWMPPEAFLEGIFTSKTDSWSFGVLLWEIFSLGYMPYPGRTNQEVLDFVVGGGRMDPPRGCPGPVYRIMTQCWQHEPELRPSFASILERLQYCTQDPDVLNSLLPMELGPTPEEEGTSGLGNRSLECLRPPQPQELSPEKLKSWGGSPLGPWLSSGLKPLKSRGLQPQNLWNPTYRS

## Nc1ccc(C#Cc2cncnc2Nc2ccc(OCc3cccc(F)c3)c(Cl)c2)cc1
[1]
  inhibition: 3.27%
[2]
  inhibition: 3.52%
[3]
  inhibition: 4.42%
[4]
  inhibition: 3.04%
[5]
  inhibition: 3.28%
[6]
  inhibition: 1.5%
[7]
  inhibition: 2.05%
[8]
  inhibition: 1.74%
[9]
  inhibition: 3.8%
[10]
  inhibition: -0.05%
[11]
  inhibition: -0.75%
[12]
  inhibition: 3.02%
[13]
  inhibition: 5.52%
[14]
  inhibition: 2.77%
[15]
  inhibition: 2.86%
[16]
  inhibition: 3.22%
[17]
  inhibition: 5.56%
[18]
  inhibition: 1.6%
[19]
  inhibition: 3.26%
[20]
  inhibition: 3.04%

## CCS(=O)(=O)c1ccc(OC)c(Nc2nccc(N(C)c3ccc4c(C)n[nH]c4c3)n2)c1
[1]
  inhibition: 37.5%
[2]
  inhibition: 45.7%
[3]
  inhibition: 85%
[4]
  inhibition: 37.7%
[5]
  inhibition: 82.8%
[6]
  inhibition: -1.04%
[7]
  inhibition: 1.84%
[8]
  inhibition: 3.86%
[9]
  inhibition: 5.71%
[10]
  inhibition: 2.51%
[11]
  inhibition: 1.07%
[12]
  inhibition: 22.9%
[13]
  inhibition: 67.5%
[14]
  inhibition: 21.8%
[15]
  inhibition: 74.3%
[16]
  inhibition: 5.5%
[17]
  inhibition: 12.5%
[18]
  inhibition: 20.5%
[19]
  inhibition: 69.5%
[20]
  inhibition: 20.9%

## CN(C)C(=O)O[C@H]1CN[C@H](C#Cc2cc3ncnc(Nc4ccc(OCc5cccc(F)c5)c(Cl)c4)c3s2)C1
[1]
  inhibition: 3.95%
[2]
  inhibition: 3.87%
[3]
  inhibition: 4.57%
[4]
  inhibition: 1.48%
[5]
  inhibition: 3.94%
[6]
  inhibition: 0.43%
[7]
  inhibition: 3.05%
[8]
  inhibition: 1.84%
[9]
  inhibition: 6.26%
[10]
  inhibition: 2.98%
[11]
  inhibition: 3.36%
[12]
  inhibition: 6.77%
[13]
  inhibition: 11.1%
[14]
  inhibition: 3.09%
[15]
  inhibition: 1.15%
[16]
  inhibition: 5.6%
[17]
  inhibition: 4.48%
[18]
  inhibition: 4.17%
[19]
  inhibition: 7.24%
[20]
  inhibition: 2.18%

## COc1cccc(-n2ncc3c(N/N=C/c4ccc(C)cc4)ncnc32)c1
[1]
  inhibition: 8.61%
[2]
  inhibition: 9.2%
[3]
  inhibition: 23.2%
[4]
  inhibition: 5.91%
[5]
  inhibition: 18.6%
[6]
  inhibition: 2.65%
[7]
  inhibition: 4.53%
[8]
  inhibition: -2.1%
[9]
  inhibition: 7.4%
[10]
  inhibition: 6.89%
[11]
  inhibition: 13%
[12]
  inhibition: 8.78%
[13]
  inhibition: 23.2%
[14]
  inhibition: 6.24%
[15]
  inhibition: 24.4%
[16]
  inhibition: 4.6%
[17]
  inhibition: 17.1%
[18]
  inhibition: 7.1%
[19]
  inhibition: 25.9%
[20]
  inhibition: 7.34%

## O=C(Nc1ccc(Oc2ccc3[nH]c(NC(=O)c4ccco4)nc3c2)cc1)Nc1cc(C(F)(F)F)ccc1F
[1]
  inhibition: 5.81%
[2]
  inhibition: 14%
[3]
  inhibition: 65.7%
[4]
  inhibition: 9.31%
[5]
  inhibition: 60.5%
[6]
  inhibition: 0.43%
[7]
  inhibition: 14.1%
[8]
  inhibition: 3.13%
[9]
  inhibition: 42.9%
[10]
  inhibition: 49.9%
[11]
  inhibition: 83.5%
[12]
  inhibition: 68%
[13]
  inhibition: 85%
[14]
  inhibition: 4.64%
[15]
  inhibition: 31%
[16]
  inhibition: 43.8%
[17]
  inhibition: 95.8%
[18]
  inhibition: 73.2%
[19]
  inhibition: 95.4%
[20]
  inhibition: 12.1%

## O=C1Nc2ccccc2/C1=C/Nc1ccc2[nH]c(=O)[nH]c2c1
[1]
  inhibition: 13.2%
[2]
  inhibition: 10.5%
[3]
  inhibition: 30.1%
[4]
  inhibition: 7.45%
[5]
  inhibition: 23.2%
[6]
  inhibition: 1.74%
[7]
  inhibition: 7.93%
[8]
  inhibition: 7.49%
[9]
  inhibition: 14.8%
[10]
  inhibition: 6.75%
[11]
  inhibition: 29.5%
[12]
  inhibition: 26.1%
[13]
  inhibition: 65.3%
[14]
  inhibition: 18%
[15]
  inhibition: 69.2%
[16]
  inhibition: 18.2%
[17]
  inhibition: 80.1%
[18]
  inhibition: 26.1%
[19]
  inhibition: 69.8%
[20]
  inhibition: 19.7%

## Cc1ccc2c(-c3ccnc(Nc4cccc(C(F)(F)F)c4)n3)c(-c3ccccc3)nn2n1
[1]
  inhibition: 2.99%
[2]
  inhibition: 12.6%
[3]
  inhibition: 53%
[4]
  inhibition: 8.81%
[5]
  inhibition: 47.8%
[6]
  inhibition: 4.49%
[7]
  inhibition: 20%
[8]
  inhibition: 13.9%
[9]
  inhibition: 10.4%
[10]
  inhibition: 4.93%
[11]
  inhibition: 5.46%
[12]
  inhibition: 13.9%
[13]
  inhibition: 61%
[14]
  inhibition: 10.5%
[15]
  inhibition: 38.4%
[16]
  inhibition: 3.21%
[17]
  inhibition: 9.14%
[18]
  inhibition: 14.2%
[19]
  inhibition: 52%
[20]
  inhibition: 35.4%

## COc1cccc(-n2ncc3c(N/N=C/c4ccc(S(C)(=O)=O)cc4)ncnc32)c1
[1]
  inhibition: 2.05%
[2]
  inhibition: 54.1%
[3]
  inhibition: 76.5%
[4]
  inhibition: 48.1%
[5]
  inhibition: 73.3%
[6]
  inhibition: 6.96%
[7]
  inhibition: 28.3%
[8]
  inhibition: 14.5%
[9]
  inhibition: 47.6%
[10]
  inhibition: 12.1%
[11]
  inhibition: 23.3%
[12]
  inhibition: 43.7%
[13]
  inhibition: 77.8%
[14]
  inhibition: 51.8%
[15]
  inhibition: 89%
[16]
  inhibition: 21%
[17]
  inhibition: 80.5%
[18]
  inhibition: 44.1%
[19]
  inhibition: 86.2%
[20]
  inhibition: 52.4%

## Cc1ccc(NC(=O)CC2CC2)cc1-c1ccc(C(=O)NCC2CC2)cc1
[1]
  inhibition: 4.25%
[2]
  inhibition: 6.32%
[3]
  inhibition: 7.19%
[4]
  inhibition: 4.03%
[5]
  inhibition: 6.24%
[6]
  inhibition: 0.96%
[7]
  inhibition: 1.85%
[8]
  inhibition: 7.51%
[9]
  inhibition: 9%
[10]
  inhibition: 2.1%
[11]
  inhibition: 5.33%
[12]
  inhibition: 8.04%
[13]
  inhibition: 13.8%
[14]
  inhibition: 2.79%
[15]
  inhibition: 4.37%
[16]
  inhibition: 3.52%
[17]
  inhibition: 9.3%
[18]
  inhibition: 4.68%
[19]
  inhibition: 5.09%
[20]
  inhibition: 4.05%

## CN(C)C(=O)O[C@@H]1CN[C@@H](C#Cc2cc3ncnc(Nc4ccc(OCc5cccc(F)c5)c(Cl)c4)c3s2)C1
[1]
  inhibition: 0.68%
[2]
  inhibition: 0.77%
[3]
  inhibition: 2.73%
[4]
  inhibition: 0.28%
[5]
  inhibition: 1.62%
[6]
  inhibition: -0.95%
[7]
  inhibition: 2.89%
[8]
  inhibition: 5.31%
[9]
  inhibition: 0.32%
[10]
  inhibition: -0.25%
[11]
  inhibition: 1.14%
[12]
  inhibition: 3.88%
[13]
  inhibition: 7.94%
[14]
  inhibition: 0.63%
[15]
  inhibition: 1.66%
[16]
  inhibition: 1%
[17]
  inhibition: 0.01%
[18]
  inhibition: 0.98%
[19]
  inhibition: 5.29%
[20]
  inhibition: 5.61%
